Shown are actives, neighbours in structure and some others; about 19% of the full set was active somewhere.
HT1080 IDH1KD tx – qHTS for induction of synthetic lethality in tumor cells producing 2HG: qHTS for the HT-1080-IDH1KD cell line. HT-1080 IDH1 knockdown viability, ATP luminescence, 48 h. Potency, µM (highest dose often 46.1 µM), hits mostly cytotoxic. 360,000 compounds, 2% hits. AID 686971, 2013
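Using the IDH1-knockdown HT-1080 line run in the same batch and compound series as the NT line, viability after 48 h at 37 °C was determined by CellTiter-Glo luminescence and expressed as % activity.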
TDP1 cell noCPT – qHTS for Inhibitors of human tyrosyl-DNA phosphodiesterase 1 (TDP1): qHTS in cells in absence of CPT. 420,000 compounds, 15% hits. DT40 Tdp1-/- hTDP1 cells, no CPT, ATP luminescence, 48 h. Potency, µM (highest dose often 46.2 µM), usual class: inhibitors; also: nearly all actives have a fitted effect of over 55% in size
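Stably hTDP1-transfected Tdp1-null chicken DT40 cells were treated with library compounds minus camptothecin and grown for at least 48 hr at 37 °C, after which cellular ATP was quantified by luminescence.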
TDP1 cell CPT – qHTS for Inhibitors of human tyrosyl-DNA phosphodiesterase 1 (TDP1): qHTS in cells in presence of CPT; Potency, µM (top dose mostly 46.2 µM), hits mostly inhibitors; chicken DT40 Tdp1-/-;hTDP1 cells + 20 nM CPT, ATP luminescence, 48 h; AID 686979, 2013; 420,000 compounds, 12% hits; also: nearly all actives have a fitted effect of over 55% in size
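Cell growth measured by CellTiter-Glo luminescence after a minimum 48 h, 37 C compound exposure with 20 nM CPT in Tdp1-knockout DT40 cells stably expressing hTDP1, seeded 400/well; qHTS titration format.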
HT1080-NT tox – qHTS for induction of synthetic lethality in tumor cells producing 2HG: qHTS for the HT-1080-NT fibrosarcoma cell line; HT-1080-NT fibrosarcoma viability, CellTiter-Glo ATP luminescence, 48 h; 360,000 compounds, 1.6% hits; Potency, µM (titrated, usually from 46.1 µM), most hits filed as cytotoxic;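 also: NT is the 2HG producing partner of a matched IDH1 knockdown line; nearly all actives have a fitted effect of over 55% in size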
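Read-out is CellTiter-Glo luminescence after 10 minutes at room temperature, following 48 hours' compound treatment of HT-1080-NT cells (750 cells/well, RPMI, 5% FBS, 37 degrees C).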
IL-1B inflam inh – qHTS for Inhibitors of Inflammasome Signaling: IL-1-beta AlphaLISA Primary Screen. activity change, % at 57.5 µM. 360,000 compounds, 4.7% hits. THP-1 LPS/ATP IL-1B secretion, AlphaLISA, 16 h; active compounds read low; in the data active = activity change below about -50%; inconclusive = mostly about -30% to -49%
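Secreted IL-1B measured by AlphaLISA bead assay after 16 h compound exposure of THP-1 cells; compounds (final up to 57.5 uM) added 1 h before LPS (250 ng/mL) and ATP (1.25 mM) stimulation; lower signal means less secretion.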
Each line names hits and unclear results; the compound was inactive in the other large screens. Unless noted, calls follow the shape of the dose curve; as a rule, active = well fitted curve in the direction sought with a large enough effect; inconclusive = small, poorly fitted or top-dose-only effect, or another doubt; inactive = no such curve, though single readings can be large; an effect the other way counts as inactive or inconclusive.

O=C1CC(c2ccco2)CC(O)=C1C=Nc1ccccc1-c1ccccc1 (stereo unspecified)	TDP1 cell noCPT inconclusive, TDP1 cell CPT 18.4µM
COc1cccc(N2CCN(C(=O)CC(NC(=O)c3ccccc3)c3ccccc3)CC2)c1 (stereo unspecified)	none
COC(=O)C1=CN(Cc2ccc(F)cc2)C=C(C(=O)OC)C1c1cc(OC)c(OC)c(OC)c1	none
COc1ccc(NC(=S)NC2CC3CCC2C3)c(OC)c1 (stereo unspecified)	none
Cc1cccc(OCCSc2nc3ncnc(N)c3[nH]2)c1	TDP1 cell CPT inconclusive
O=C(CSc1nccc(=O)[nH]1)Nc1ccc(F)c([N+](=O)[O-])c1	TDP1 cell noCPT inconclusive
Cc1ccccc1CN(c1ccc(C(=O)N2CCN(C)CC2)cc1)S(C)(=O)=O	none
COc1cc(NC(=O)c2cc3c(=O)oc4ccc(C)cc4c3s2)cc(OC)c1OC	none (no result: HT1080 IDH1KD tx, HT1080-NT tox, IL-1B inflam inh)
Cc1ccc(C2(CCNCc3ccc(N(C)C)cc3)CCOC(C(C)C)C2)cc1 (stereo unspecified)	HT1080 IDH1KD tx 18.4µM, TDP1 cell CPT inconclusive, HT1080-NT tox 23.1µM, IL-1B inflam inh -97.2
Cc1ccc(NC(=O)c2cccnc2)cc1S(=O)(=O)N1CCOCC1	none
COc1cc(NC(=O)Nc2cccc(Cl)c2)c(OC)cc1NC(=O)CN1CCCCC1	HT1080 IDH1KD tx 21µM, TDP1 cell noCPT inconclusive, TDP1 cell CPT 16µM, HT1080-NT tox inconclusive
Cc1c(C)c2c(OCC(=O)NCc3ccncc3)cc3c(c2oc1=O)CCC(C)(C)O3	TDP1 cell noCPT inconclusive, TDP1 cell CPT inconclusive
CCCCC1=CC2=C(c3ccco3)C(=O)C(C)(OC(=O)c3ccc(OC)cc3)C(=O)C2=CN1CCCOC(C)C (stereo unspecified)	TDP1 cell noCPT 6.51µM, TDP1 cell CPT 5.17µM
COc1ccccc1NC(=O)COC(=O)CCc1ccc(S(=O)(=O)N2CCOCC2)cc1	none
COc1ccc(OC)c(CNC(=O)c2c(C)oc3ncn(CC(C)C)c(=O)c23)c1	TDP1 cell noCPT 16µM, TDP1 cell CPT inconclusive (no result: HT1080 IDH1KD tx, HT1080-NT tox, IL-1B inflam inh)
CC(=O)c1cccc(N=c2scc(-c3ccc(S(=O)(=O)N4CCOCC4)cc3)n2CCO)c1	TDP1 cell noCPT 2.59µM, TDP1 cell CPT 6.51µM
CCN(CC)S(=O)(=O)c1ccc(Cl)c(NC(=O)COC(=O)c2nc3nc(C)cc(C)n3n2)c1	none
CCc1ccc(NC(=O)C(=O)NCc2ccccn2)cc1	TDP1 cell CPT inconclusive
Cc1cccc(N2CCN(C(=O)c3ccc4c(c3)OCCO4)CC2C)c1 (stereo unspecified)	none
Cn1c(=O)c2c(nc(N/N=C3\CCCc4ccccc43)n2Cc2ccc(F)cc2)n(C)c1=O	TDP1 cell noCPT inconclusive, TDP1 cell CPT inconclusive
COc1cc(NC(=O)C(C)Oc2ccccc2)c(OC)cc1NC(=O)c1ccccc1 (stereo unspecified)	TDP1 cell noCPT inconclusive, TDP1 cell CPT 21µM
Cc1ccc(C2(CCNS(=O)(=O)c3ccc(C)cc3)CCOC(C(C)C)C2)cc1 (stereo unspecified)	TDP1 cell noCPT inconclusive, TDP1 cell CPT inconclusive
Cc1cc(=O)oc2c3c(cc(OCC(=O)NCc4ccncc4)c12)OC(C)(C)CC3	TDP1 cell noCPT 23.1µM, TDP1 cell CPT inconclusive
Cc1ccc2[nH]c(=O)c(CN(Cc3ccccc3)C(=S)NCCCN(C)C)cc2c1	HT1080 IDH1KD tx 16µM, TDP1 cell noCPT inconclusive, TDP1 cell CPT inconclusive, HT1080-NT tox 18µM, IL-1B inflam inh -87
CCC1(C2CCN(Cc3cccc(Cl)c3)CC2)NC(=O)N(CC2COc3ccccc3O2)C1=O (stereo unspecified)	TDP1 cell noCPT inconclusive (no result: HT1080 IDH1KD tx, HT1080-NT tox, IL-1B inflam inh)
COc1ccc(N(CC(=O)Nc2cc(OC)ccc2OC)S(=O)(=O)c2c(C)nn(C)c2C)cc1	TDP1 cell noCPT inconclusive, TDP1 cell CPT 20.6µM, IL-1B inflam inh inconclusive
COc1ccc(Nc2cc3n(c(=O)n2)CCc2cc(OC)c(OC)cc2-3)c(C)c1	TDP1 cell noCPT 14.6µM, TDP1 cell CPT inconclusive
CCC1(c2ccccc2)SC(=O)NC1=O (stereo unspecified)	TDP1 cell noCPT inconclusive
O=S(=O)(c1cccc2ccccc12)N1CCN(c2nc(-c3cccs3)nc3ccccc23)CC1	TDP1 cell noCPT 10µM, TDP1 cell CPT inconclusive (no result: IL-1B inflam inh)
N#Cc1c(N)[nH]c2ccc(Sc3ccccc3)cc12	HT1080 IDH1KD tx 7.31µM, TDP1 cell noCPT 0.731µM, TDP1 cell CPT 0.731µM, HT1080-NT tox 3.26µM
CCCn1nc(NC(=O)c2ccco2)c2cc3ccccc3nc21	TDP1 cell noCPT 15µM, TDP1 cell CPT 23µM
Cc1ccccc1OCCNC(=O)c1ccccc1Sc1ccccc1C#N	TDP1 cell noCPT 16µM
COc1ccc(OC)c(NC(=O)CN(c2ccc(OC)c(Cl)c2)S(C)(=O)=O)c1	TDP1 cell noCPT inconclusive
O=C(O)c1cc(-c2ccco2)nc2cc3ccccc3cc12	none
COc1ccc(-c2cc(C)no2)cc1S(=O)(=O)NCC(C)c1ccccc1 (stereo unspecified)	none
C=CCn1c(SCc2ccccc2Cl)nnc1-c1sc2nc(C)cc(C)c2c1N	TDP1 cell noCPT 23.1µM, TDP1 cell CPT inconclusive, HT1080-NT tox inconclusive
C[C@H](CO)N1C[C@H](C)[C@@H](CN(C)CC2CCCCC2)Oc2c(NC(=O)CCC(F)(F)F)cccc2C1=O	TDP1 cell noCPT 15µM, TDP1 cell CPT 21µM, HT1080-NT tox inconclusive
CC(=O)c1c(C(C)=O)c(C)n(-c2nc(-c3ccc(Br)cc3)c(C)s2)c1C	TDP1 cell noCPT 16µM, TDP1 cell CPT 18µM
COc1cc2[nH]c(C(=O)N3CCC(Cc4ccccc4)CC3)cc2c(OC)c1OC	TDP1 cell noCPT inconclusive, TDP1 cell CPT inconclusive
C=C1C=C(C(F)F)n2ncc(C(=O)NCc3ccccc3OC)c2N1	TDP1 cell noCPT inconclusive, TDP1 cell CPT 10µM (no result: HT1080 IDH1KD tx, HT1080-NT tox, IL-1B inflam inh)
O=C(Nc1ccc(C(=O)N2CCCC2)cc1)C1CCC1	none
COc1ccc(OCC(=O)NC(Cc2c[nH]c3ccccc23)C(=O)O)cc1 (stereo unspecified)	none (no result: HT1080 IDH1KD tx, HT1080-NT tox, IL-1B inflam inh)
CC(C)NC(=O)Nc1cccc2c1O[C@H](CN(C)C(=O)Nc1ccc(C(F)(F)F)cc1)[C@@H](C)CN([C@H](C)CO)C2=O	IL-1B inflam inh inconclusive
O=C(O)c1ccc(N=Nc2c(O)ccc3ncccc23)cc1	HT1080 IDH1KD tx 23µM, TDP1 cell noCPT 2.9µM, TDP1 cell CPT 4.1µM, HT1080-NT tox inconclusive

Compound activity (PubChem BioAssay)
